Screening results as filed in PubChem.
POLB inh: qHTS Assay for Inhibitors of DNA Polymerase Beta. 340,000 tested, 1.3% active. Pol beta primer extension/strand displacement, fluorescence kinetic. P06746. Potency, µM (top dose mostly 114 µM), usual class: inhibitors
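Pol beta (10 nM) was preincubated with compound for 15 min at room temperature. The reaction was then started with 50 nM substrate and read immediately and after a further 10 min at room temperature.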
PI5P4K alpha inh: qHTS for Inhibitors of phosphatidylinositol 5-phosphate 4-kinase (PI5P4K). PI5P4Kalpha enzyme, ADP-Glo luminescence, 60 min; hits give low values. 330,000 tested, 1.2% active. max response, %. Phosphatidylinositol 5-phosphate 4-kinase type-2 alpha (Homo sapiens), P48426; active = max response of -50% or lower; inconclusive = between -30% and -50%; inactive = -30% or higher; also: value at the top dose of about 77 µM
Target sequence (P48426 whole entry, looked up): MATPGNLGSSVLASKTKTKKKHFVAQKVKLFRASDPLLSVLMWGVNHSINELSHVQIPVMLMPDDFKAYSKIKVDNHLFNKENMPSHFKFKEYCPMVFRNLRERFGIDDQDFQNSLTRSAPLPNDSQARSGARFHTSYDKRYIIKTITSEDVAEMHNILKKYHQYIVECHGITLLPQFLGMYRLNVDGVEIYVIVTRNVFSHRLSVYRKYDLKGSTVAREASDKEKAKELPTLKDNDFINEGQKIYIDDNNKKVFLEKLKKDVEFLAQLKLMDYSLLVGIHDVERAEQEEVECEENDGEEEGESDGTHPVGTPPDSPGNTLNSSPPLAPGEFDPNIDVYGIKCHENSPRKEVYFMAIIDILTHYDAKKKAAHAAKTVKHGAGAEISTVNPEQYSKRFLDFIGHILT
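Quantitative HTS of the MLSMR library against PI5P4Kalpha with substrate. ATP added last at 5 microM final; room temperature, 60 minutes. Remaining ATP depleted, ADP converted and read as luminescence.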
12-LOX inh: Primary qHTS assay for inhibitors of human arachidonate 12S-lipoxygenase (ALOX12): Round 2. Polyunsaturated fatty acid lipoxygenase ALOX12 (Homo sapiens), P18054. Potency, µM (highest dose often 108 µM), actives largely listed as inhibitors. purified 12hLO, xylenol orange hydroperoxide absorbance. 580,000 tested, 1.1% active
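Purified human 12hLO at 150 nM in 25 mM Hepes, 0.01% Triton X-100, pH 7.0, preincubated 15 min at room temperature with compound. Reaction started with 40 uM arachidonic acid, 30 min at room temperature. Hydroperoxide measured by Fe-xylenol orange, 573/405 nm absorbance ratio.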
Pol iota inh: qHTS for Inhibitors of Polymerase Iota. DNA polymerase iota (Homo sapiens), Q9UNA4. Pol iota fluorescent replication assay, 10 min. Potency, µM (highest dose often 115 µM), actives largely listed as inhibitors. 390,000 tested, 1% active
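Pol iota at 10 nM preincubated 15 min with compounds at room temperature; reaction started with fluorescent substrate, 50 nM final. Fluorescence read kinetically at 0 and 10 min; buffer-only wells as negative control.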
Pol eta inh: qHTS for Inhibitors of Polymerase Eta; Potency, µM (doses to about 114 µM), hits mostly inhibitors; recombinant Pol eta, fluorescent DNA replication assay; AID 588591, 2011; DNA polymerase eta (Homo sapiens), Q9Y253; 390,000 tested, 1.2% active
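Fluorescent replication assay: 50 nM final substrate added after a 15 min room-temperature compound preincubation with 10 nM enzyme. Signal taken at 0 min and again at 10 min.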
Pol kappa inh: qHTS for Inhibitors of Polymerase Kappa; purified Pol kappa, fluorescent DNA synthesis assay, 10 min; AID 588579, 2011; Potency, µM (series often up to 107 µM), usual class: inhibitors; 400,000 tested, 0.53% active
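10 nM Pol kappa was preincubated with compounds for 15 min at room temperature. Reaction started with 50 nM (final) substrate. Fluorescence read kinetically at 0 and 10 min.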
A number is an active result. An excerpt weighted towards active compounds, which were near 2.9% of everything screened. Unless noted, calls follow the shape of the dose curve; as a rule, active = well fitted inhibition curve with a large enough effect; inconclusive = small, poorly fitted or top-dose-only effect, or another doubt; inactive = no such curve, though single readings can be large or run the other way.

`CN(C)S(=O)(=O)N(CC(=O)NCCSCc1ccccc1)c1ccccc1` gave POLB inh 35µM, PI5P4K alpha inh inconclusive, 12-LOX inh inconclusive, Pol iota inh inconclusive, Pol eta inh inconclusive and Pol kappa inh inconclusive.
Screening Cc1cc(C)cc(NC(=O)CSCn2nnc3c(=O)[nH]c(Cc4ccc(F)cc4)nc32)c1 returned POLB inh 40µM, 12-LOX inh inconclusive, Pol iota inh 79µM, Pol eta inh inconclusive and Pol kappa inh 79µM.
For Cn1c(=O)c2c(nc(NC3CCCCC3)n2CC(O)CO)n(C)c1=O (centres undefined) the results were 12-LOX inh inactive.
Screening Cc1cccc(N2CCN(CC(=O)NCc3ccccc3)CC2)c1C returned POLB inh inactive, PI5P4K alpha inh inactive, 12-LOX inh inactive, Pol iota inh inactive, Pol eta inh inactive and Pol kappa inh inactive.
`CC1=C/C(=N/NC(=O)c2cc(C)oc2C)CC1` gave 12-LOX inh inactive.
Screening CCN(CC)S(=O)(=O)c1ccc(-c2nc(C#N)c(NCc3cccnc3)o2)cc1 returned 12-LOX inh inactive.
For Cc1nnc(N/N=C/c2cc([N+](=O)[O-])c(N3CCC(C)CC3)cc2N2CCC(C)CC2)n1N the results were POLB inh inactive, 12-LOX inh inconclusive, Pol iota inh 4µM, Pol eta inh inactive and Pol kappa inh inactive.
Screening COc1ccc(/C=N/N2C(=O)CSC2=S)cc1Br returned PI5P4K alpha inh -78.4, 12-LOX inh inconclusive, Pol iota inh inconclusive, Pol eta inh inconclusive and Pol kappa inh inactive.
`CN1c2ccccc2C(C)(C)C12C=Nc1c(cc(N3CCOCC3)c3ccccc13)O2` (centres undefined) gave POLB inh inactive, PI5P4K alpha inh inactive, 12-LOX inh inconclusive, Pol iota inh 3.5µM, Pol eta inh inactive and Pol kappa inh inactive.
COC(=O)N/N=C/c1ccc(-c2cc(Cl)cc(Cl)c2)o1 was read as POLB inh inactive, PI5P4K alpha inh inactive, 12-LOX inh inactive, Pol iota inh inactive, Pol eta inh inactive and Pol kappa inh inactive.
`COc1ccc(OCC(=O)OCc2cc(=O)n3nc(C4CC4)sc3n2)cc1` gave POLB inh inactive, 12-LOX inh inactive, Pol iota inh inactive, Pol eta inh inactive and Pol kappa inh inactive.
O/N=C1\CCC\C1=C/c1ccco1 was read as POLB inh inactive, 12-LOX inh inconclusive, Pol iota inh inconclusive, Pol eta inh inactive and Pol kappa inh inconclusive.
Screening CC(C)COc1ccc(CNC(=S)Nc2ccccc2)cc1Cl returned POLB inh inactive, PI5P4K alpha inh inactive, 12-LOX inh 31.6µM, Pol iota inh inactive, Pol eta inh inactive and Pol kappa inh inactive.
CCCCOc1cccc(C2C(C(=O)c3ccc(C)o3)=C(O)C(=O)N2c2nnc(C)s2)c1 (centres undefined) was read as POLB inh inconclusive, PI5P4K alpha inh inconclusive, 12-LOX inh inconclusive, Pol iota inh inactive, Pol eta inh inactive and Pol kappa inh inactive.
Cc1ccc(/C=N\NC(=O)Cc2cccn2C)o1 was read as POLB inh inactive, PI5P4K alpha inh inactive, 12-LOX inh inactive, Pol iota inh 79.4µM, Pol eta inh inactive and Pol kappa inh inactive.
Screening COc1ccc(NC(=O)CN2CCCCC2)cc1S(=O)(=O)N1CCCCC1 returned PI5P4K alpha inh inactive, 12-LOX inh 2.5µM, Pol iota inh inactive, Pol eta inh inconclusive and Pol kappa inh inactive.
For COC(=O)c1ccc(C2Nc3ccc(/C(C)=N/NC(=O)C(OC)c4ccccc4)cc3C3C=CCC32)cc1 (centres undefined) the results were POLB inh inactive, PI5P4K alpha inh -65.7, 12-LOX inh inconclusive, Pol iota inh inactive, Pol eta inh inactive and Pol kappa inh inactive.
Screening COc1ccc(/C=C2/C(=O)N(c3cccc(F)c3)N=C2C)c(OC)c1 returned POLB inh inactive, PI5P4K alpha inh inactive, 12-LOX inh inactive, Pol iota inh 1.12µM, Pol eta inh inactive and Pol kappa inh inactive.
For COc1cc(/C=C2/C(=O)N(c3ccccc3)N=C2C)ccc1OS(=O)(=O)c1ccccc1 the results were POLB inh inactive.
Screening NS(=O)(=O)c1cc(C(=O)N=Nc2c(O)[nH]c3ccccc23)ccc1Cl returned POLB inh 22µM, PI5P4K alpha inh inactive, 12-LOX inh inactive, Pol iota inh 50µM, Pol eta inh inconclusive and Pol kappa inh inactive.
Screening CCCCNc1ncnc2oc(-c3ccco3)c(-c3ccco3)c12 returned Pol iota inh 71µM and Pol kappa inh inconclusive.
Screening CCCCCCCCCCCCCCCCCCOS(=O)(=O)O returned 12-LOX inh inactive.
`COCCNC(=O)CC(C)C1CCCCC1` (centres undefined) gave 12-LOX inh inactive.
COc1ccc2nc(/C=C/c3cccc(O)c3)sc2c1 was read as 12-LOX inh 6.3µM.
CC(OC(=O)C1=Cc2ccccc2OC1)C(=O)NCC1CCCO1 (centres undefined) was read as PI5P4K alpha inh -63, 12-LOX inh inconclusive, Pol iota inh inconclusive, Pol eta inh inactive and Pol kappa inh inconclusive.
For CCOC(=O)C1CCN(C(=O)C2COC3(CCCCC3)N2C(=O)c2ccccc2)CC1 (centres undefined) the results were 12-LOX inh inactive.
For COc1ccc(OC)c(C2CC(=O)N3CN(c4ccccc4)CSC3=C2C#N)c1 (centres undefined) the results were POLB inh inactive, PI5P4K alpha inh -85, 12-LOX inh inconclusive, Pol iota inh inactive, Pol eta inh inactive and Pol kappa inh inactive.
For CCOc1ccccc1C(=O)NCC(=O)OCC(=O)c1ccc2c(c1)OCCO2 the results were POLB inh 70.8µM, PI5P4K alpha inh inactive, 12-LOX inh inactive, Pol iota inh inconclusive, Pol eta inh inactive and Pol kappa inh inactive.
O=C(N/N=C/c1ccc(-c2cccc([N+](=O)[O-])c2)o1)c1ccccc1O was read as POLB inh inconclusive, PI5P4K alpha inh inactive, 12-LOX inh inactive, Pol iota inh inactive, Pol eta inh 50µM and Pol kappa inh inactive.
Screening COc1ccc(C)cc1NC(=O)CSc1nc2scc(C)c2c(=O)[nH]1 returned POLB inh inactive, PI5P4K alpha inh inactive, 12-LOX inh inactive, Pol iota inh inconclusive, Pol eta inh inactive and Pol kappa inh inactive.
`COc1cc2c(cc1OC)C(c1ccccc1)N(CC(O)CO)CC2` (centres undefined) gave 12-LOX inh inactive.
